Experimental data from PubChem BioAssay AID651789 (National Center for Advancing Translational Sciences (NCATS), 2012).
Inconclusive results are not listed. Entries that show only a call come without a potency. Activity calls are given as the source filed them. Calls come from the whole dose curve; as a rule, active = well fitted inhibition curve with a large enough effect; inconclusive = small, poorly fitted or top-dose-only effect; inactive = no such curve, though single readings can be large or run the other way.

test: Acumen qHTS Assay for Inhibitors of the mTORC1 Signaling Pathway in WT MEF Cells: Hit Validation; settings: Acumen imaging; series mostly up to 37.3 µM; note: nearly all actives have a fitted effect of over 60% in size
Summary of the method: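 Read-out is immunofluorescent phospho-rpS6 (Ser235/236) normalised to PI-stained cell number, reported as % active cells using a 7.5 nM rapamycin threshold. Cells: WT or Tsc2-/-, p53-/- MEFs, compound-exposed 24 h at 37C; PI count also tracks viability.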
Potency is the fitted concentration of half-maximal effect.

Row | SMILES | Potency
1 | CCCN1C(=O)C(Cc2nc3ccccc3c(=O)n2CC)c2ccccc21 (stereo not given) | inactive
2 | CCc1ccc(NC(=O)C2CCCN(S(=O)(=O)c3c(C)noc3/C=C/N(C)C)C2)cc1 (stereo not given) | 2070 nM (active)
3 | COc1ccc(/C=C/C(=O)Nc2ccc3nc(N4CCC(C)CC4)cc(C)c3c2)cc1OC | inactive
4 | Cc1cccc(CS(=O)(=O)c2ncc(Cl)c(C(=O)Nc3nnc(C(C)C)s3)n2)c1 | 14700 nM (active)
5 | CCCOc1cccc(C2c3c(-c4ccccc4O)n[nH]c3C(=O)N2Cc2ccco2)c1 (stereo not given) | inactive
6 | COc1ccc(NC(=O)c2c(NC(=O)COc3ccccc3)sc3c2CCC(C)C3)cc1 (stereo not given) | inactive
7 | CCOc1ccccc1NC(=O)c1cn(C2CCCC2)c(=O)c2c1c1ccccc1n2C | inactive
8 | Nc1nnc(SCC(=O)Nc2cccc(F)c2)s1 | inactive
9 | O=C(NCCc1ccc(Cl)cc1)C(=O)NCC(c1cccs1)S(=O)(=O)c1cccs1 (stereo not given) | inactive
10 | COc1ccccc1C(=O)Nc1ccc2nc(N3CCC(C)CC3)cc(C)c2c1 | inactive
11 | COc1ccccc1N1CCN(Cc2cc(COC(C)C)c3cccnc3c2O)CC1 | 2930 nM (active)
12 | COc1ccc(OC)c(NC(=O)c2nnn(CC(=O)Nc3ccc(C(C)C)cc3)c2N)c1 | inactive
13 | Cc1c(C(=O)OCCOc2ccccc2)[nH]c2c1C(=O)CC(c1ccccc1)C2 (stereo not given) | 65.6 nM (active)
14 | Cc1cccc(Nc2nnc(-c3ccc(C)c(S(=O)(=O)N4CCN(C)CC4)c3)c3ccccc23)c1 | inactive
15 | Cc1ccc(-c2noc(CCC(=O)N(C)c3ccccc3F)n2)cc1 | inactive
16 | CCc1nnc(NC(=O)c2nc(S(=O)(=O)Cc3cccc(C)c3)ncc2Cl)s1 | 5210 nM (active)
17 | Oc1ccc(NCc2ccccc2OCc2ccc(Cl)cc2)cc1 | inactive
18 | CCc1ccc(S(=O)(=O)c2c(C(=O)c3ccc(C)c(C)c3)cnc3ccccc23)cc1 | inactive
19 | Cc1ccc(C(C)C)c(OCC(=O)Nc2cc(-c3nc4ccccc4[nH]3)ccc2C)c1 | inactive
20 | CCS(=O)(=O)c1oc(-c2ccc(F)cc2)nc1S(=O)(=O)c1ccc(Br)cc1 | 4650 nM (active)

Row | SMILES | Potency
21 | CCOc1ccc(NC(=O)CSc2oc(-c3ccc(F)cc3)nc2S(=O)(=O)c2ccc(C)cc2)cc1 | 2330 nM (active)
22 | CCCCOc1cccc(C(=O)N2CCN(CCc3ccncc3)CC2)c1 | inactive
23 | CCc1ccc(NC(=O)Cn2nc(C(F)(F)F)c3c2CCCC3)cc1 | inactive
24 | COc1ccc(C2=NS(=O)(=O)N(C)C(C(=O)Nc3ccc(OC(F)(F)F)cc3)=C2)cc1 | inactive
25 | CCCCN(CC)CCNC(=O)C1CCN(c2nnc(C)c3c(C)n(-c4ccc(C)cc4)nc23)CC1 | inactive
26 | CC1CCCCN1c1nnc(NC(=O)Nc2ccccc2F)s1 (stereo not given) | inactive
27 | CS(=O)(=O)N(CC(=O)NCCc1ccccc1)c1cc(C(F)(F)F)ccc1Cl | inactive
28 | COc1ccc(CCNC(=O)C(C)n2nc(C)c3sc4ccccc4c3c2=O)c(OC)c1 (stereo not given) | inactive
29 | CCc1ccc(NC(=O)C2CCCN(S(=O)(=O)c3cccc4cccnc34)C2)cc1 (stereo not given) | inactive
30 | CCSc1oc(-c2ccc(F)cc2)nc1S(=O)(=O)c1ccc(C)cc1 | inactive
31 | CCC(Sc1nncn2c1cc1oc(C)cc12)C(=O)Nc1ccc(F)cc1 (stereo not given) | inactive
32 | COc1ccc(C2CC(=O)c3c([nH]c(C(=O)OC4CCCCCC4)c3C)C2)cc1OC (stereo not given) | inactive
33 | CCc1ccc(C(=O)CC2(O)C(=O)N(CCc3ccccc3)c3ccc(Cl)cc32)cc1 (stereo not given) | inactive
34 | Cc1nn(CCCC(=O)NCc2ccccc2)c(=O)c2c1sc1ccccc12 | inactive
35 | CCN1CCC(N(Cc2ccc(F)cc2)C(=O)Nc2ccc(C)c(F)c2)CC1 | inactive
36 | CCCS(=O)(=O)c1ncc(Cl)c(C(=O)N2CCN(c3ccc(OC)cc3)CC2)n1 | 2930 nM (active)
37 | CCN(C(=O)C(NS(=O)(=O)c1ccc(Br)s1)c1ccccc1)c1ccc(C)c(C)c1 (stereo not given) | inactive
38 | CCS(=O)(=O)c1ccccc1C(=O)N(Cc1cccnc1)c1nc2cc(C)c(C)cc2s1 | inactive
39 | CCCC1=Nc2cc(C(=O)NCc3ccccc3)ccc2Sc2ccccc21 | 2610 nM (active)
40 | COc1ccc(NC(=O)c2ccc3c(=O)n4nc(Nc5cc(C)ccc5C)sc4nc3c2)cc1 | 2930 nM (active)
